Test results published in PubChem BioAssay (NCATS).
Records with an inconclusive call do not appear. Active and inactive are the calls of the source. The call rests on the fitted dose curve; in most records, active means well fitted curve in the direction sought with a large enough effect; inconclusive means small, poorly fitted or top-dose-only effect, or another doubt; inactive means no such curve, though single readings can be large; an effect the other way counts as inactive or inconclusive.

Legend:
[1] = target: Glutathione peroxidase 1 (Homo sapiens) (UniProt P07203); assay: Primary qHTS Assay for Inhibitors of Recombinant Selenoprotein Glutathione Peroxidase 1 (GPX1) (AID 1845191); further: nearly all actives have a fitted effect of over 65% in size; on activity, negative = inhibition: on the % scale 0 is the no-effect control and ±100 the full control effect
How it was run: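 NADPH consumption tracked by fluorescence at 340/450 nm between t=0 and t=15 min, room temperature. Final mix: 10 nM GPX1, 100 nM glutathione reductase, 1 mM GSH, 0.5 mM NADPH, 0.5 mM cumene hydroperoxide, 0.01% BSA; 30 min compound–enzyme preincubation.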

[2] = target: Phospholipid hydroperoxide glutathione peroxidase GPX4 (Homo sapiens) (UniProt P36969); assay: Primary qHTS Assay for Inhibitors of Recombinant Selenoprotein Glutathione Peroxidase 4 (GPX4) (AID 1845192); further: nearly all actives have a fitted effect of over 65% in size; on activity change, negative = inhibition: series mostly up to about 50 µM; on the % scale 0 is the no-effect control and ±100 the full control effect
How it was run: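 NADPH consumption followed by fluorescence at 340/450 nm, t=0 and after 15 min at room temperature. Reaction started with cumene hydroperoxide (0.5 mM final) after 30 min compound–GPX4 preincubation; final 200 nM GPX4, 100 nM GR, 1 mM GSH, 0.5 mM NADPH.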

[3] = target: Luciferin 4-monooxygenase (Photinus pyralis) (UniProt P08659); assay: Primary firefly luciferase (FLuc) qHTS assay for identification of artifact compounds. (AID 1845220); further: nearly all actives have a fitted effect of over 60% in size;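 on activity change, negative = inhibition: series mostly up to about 54 µM; plate controls were DMSO vehicle for no effect and no enzyme for full effect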
How it was run: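 Compounds sat 15 min at room temperature with 10 uM luciferin and 10 uM ATP (pH 7.6 Tris acetate). Firefly luciferase (10 nM final) was then added, and luminescence was read 5 min later. Data normalized to no-enzyme and DMSO controls were Hill-fitted.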

[4] = Primary fluorescence-based thiol-reactive (MSTI) qHTS assay for identification of artifact compounds. (AID 1845221);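 further: series mostly up to about 54 µM; thiol-reactive compounds lower the probe fluorescence signal; nearly all actives have a fitted effect of over 65% in size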
How it was run: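 A multi-concentration qHTS design tested compounds against 4 uM MSTI, pH 7.4 phosphate-buffered saline. Plates were protected from light for 1 h at room temperature before imaging fluorescence.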

[5] = system: Nanoluciferase (engineered Oplophorus gracilirostris luciferase); assay: Primary Nanoluciferase (NLuc) qHTS assay for identification of artifact compounds. (AID 1845222);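 further: series mostly up to about 54 µM; 0% = DMSO and -100% = no enzyme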
How it was run: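 Luminescence from secreted NLuc (filtered, 1:55-diluted S16 cell medium) read 5 min after Nano-Glo substrate; compounds preincubated 15 min, RT. Hill fits of inhibition normalized to DMSO and no-enzyme.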

[6] = Primary redox qHTS assay for identification of artifact compounds. (AID 1845223);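 further: 0% = DMSO and 100% = reference compound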
How it was run: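 Redox-cycling detection via DTT (250 uM final) oxidation coupled to Amplex Red (25 uM)/HRP (250 mU/mL) in HBSS. 15 min preincubation plus 30 min after DTT, room temperature. Ex/Em 525/598 nm; 4-parameter Hill fit against DMSO and 10 uM DA3003.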

Chain of Glutathione peroxidase 1 (Homo sapiens) (P07203 whole entry, looked up): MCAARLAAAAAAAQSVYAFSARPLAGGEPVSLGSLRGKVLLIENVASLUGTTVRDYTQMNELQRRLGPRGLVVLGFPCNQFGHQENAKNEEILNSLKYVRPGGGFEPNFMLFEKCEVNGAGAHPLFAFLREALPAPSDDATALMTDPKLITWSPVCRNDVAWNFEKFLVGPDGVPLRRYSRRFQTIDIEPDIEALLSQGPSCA
Chain of Phospholipid hydroperoxide glutathione peroxidase GPX4 (Homo sapiens) (P36969 whole entry, looked up): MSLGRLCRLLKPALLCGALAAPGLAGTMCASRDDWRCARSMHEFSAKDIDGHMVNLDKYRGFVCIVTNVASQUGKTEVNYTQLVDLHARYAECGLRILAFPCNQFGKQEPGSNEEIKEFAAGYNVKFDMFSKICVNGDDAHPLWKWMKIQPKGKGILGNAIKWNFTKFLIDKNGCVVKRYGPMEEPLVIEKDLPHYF

CCOC(=O)N1CCC(N2CCC[C@@H](NC(=O)c3ccccc3C)C2)CC1
inactive: Potency [1] | Potency [2] | Potency [3] | Potency [4] | Potency [5] | Potency [6]

CN(C)CC#CCCC(=O)C(O)(c1ccccc1)C1CCC1 (stereo not drawn)
inactive: Potency [1] | Potency [2] | Potency [3] | Potency [4] | Potency [5] | Potency [6]

O=S(=O)(NCc1ccccn1)c1ccc(Br)c2ccccc12
inactive: Potency [1] | Potency [2] | Potency [3] | Potency [4] | Potency [5] | Potency [6]

C=C1CC2[C@@]3(C)C=CC(=O)C(C)(C)C3=C(O)C(=O)[C@@]2(C)C2(C(=O)OC)C(=O)C(C)OC(=O)[C@@]12C (stereo partly drawn)
inactive: Potency [1] | Potency [2] | Potency [3] | Potency [4] | Potency [5] | Potency [6]

O=C(CCl)Nc1cccc(NC2=NS(=O)(=O)c3ccccc32)c1
inactive: Potency [1] | Potency [2] | Potency [3] | Potency [4] | Potency [5] | Potency [6]

CC1(C)CCC2(C(=O)OC3OC(COC4OC(CO)C(O)C(O)C4O)C(O)C(O)C3O)CCC3(C)C(=CCC4C5(C)CCC(OC6OCC(O)C(O)C6O)C(C)(C)C5CCC43C)C2C1O (stereo not drawn)
inactive: Potency [1] | Potency [2] | activity change, negative = inhibition [3] 0.58% [at 11.6 µM] | activity change, negative = thiol reactive [4] 122% [at 11.5 µM] | activity, negative = inhibition [5] -1.73% [at 11.6 µM] | redox activity (% of DA3003) [6] 18.7% [at 11.5 µM]

C=C1C(=O)O[C@H]2C3=C(C)CCC[C@]3(C)C(=O)C[C@@H]12
inactive: Potency [1] | Potency [2] | Potency [3] | Potency [4] | Potency [5] | Potency [6]

N#Cc1ccc(O[C@@H]2c3ccccc3C[C@H]2N2CCC[C@@H](N)C2)c(Cl)c1
inactive: Potency [1] | Potency [2] | Potency [3] | Potency [4] | Potency [5] | Potency [6]

COc1ccc(C2=NC(c3ccc(Cl)cc3)C(c3ccc(Cl)cc3)N2C(=O)N2CCNC(=O)C2)c(OC(C)C)c1 (stereo not drawn)
inactive: Potency [1] | Potency [2] | Potency [3] | Potency [4] | Potency [5] | Potency [6]

Cc1cn2cc(C(=O)N(C)CCO)cc(NC3CCOc4cccc(C)c43)c2n1 (stereo not drawn)
inactive: Potency [1] | Potency [2] | Potency [3] | Potency [4] | Potency [5] | Potency [6]

O=C(NCCN1CCC(n2c(=O)[nH]c3ccccc32)CC1)c1cc2cc(F)ccc2[nH]1
inactive: Potency [1] | Potency [2] | Potency [3] | Potency [4] | Potency [5] | Potency [6]

Cc1ccccc1CN1CCn2c1nc1c(c2=O)CN(Cc2ccccc2)CC1
inactive: Potency [1] | Potency [2] | Potency [3] | Potency [4] | Potency [5] | Potency [6]

C=CCC1=C[C@]2(OC)[C@H](C)[C@@H](c3ccc4c(c3)OCO4)O[C@]2(OC)CC1=O
inactive: Potency [1] | Potency [2] | Potency [3] | Potency [4] | Potency [5] | Potency [6]

CCC(CC)C(=O)OC12C(OC(=O)C(C)C)C(C)C3(O)C(C=C(CO)CC4(O)C(=O)C(C)=CC43)C1C2(C)C (stereo not drawn)
inactive: Potency [1] | Potency [2] | Potency [3] | Potency [4] | Potency [5] | Potency [6]

C[C@H]1CC[C@@]2(OC1)O[C@H]1CC3C4CC[C@H]5C[C@@H](O)CC[C@]5(C)C4=CC(=O)[C@]3(C)[C@H]1[C@@H]2C (stereo partly drawn)
inactive: Potency [1] | Potency [2] | Potency [3] | Potency [4] | Potency [5] | Potency [6]

C=C1CC[C@@H]2[C@](C)(CO)[C@H](O)CC[C@@]2(C)[C@@H]1CC(O)C1=CCOC1=O (stereo partly drawn)
inactive: Potency [1] | Potency [2] | Potency [3] | Potency [4] | Potency [5] | Potency [6]

COc1cc2ncnc(Oc3ccc(CC(=O)Nc4cnn(C(C)C)c4)cc3)c2cc1OC
inactive: Potency [1] | Potency [2] | Potency [3] | Potency [4] | Potency [5] | Potency [6]

Cc1cc(C)c(-n2cc(C)c3c(Cl)nc(C)nc32)c(C)c1
inactive: Potency [1] | Potency [2] | Potency [3] | Potency [4] | Potency [5] | Potency [6]

Cc1cc2sc(NC(=O)Cc3ccccc3)nc2cc1Cl
inactive: Potency [1] | Potency [2] | Potency [3] | Potency [4] | Potency [5] | Potency [6]

COc1cc(F)c(C(C)C)cc1-c1ccc(C(F)(F)F)cc1CN1C(=O)OC(c2cc(C(F)(F)F)cc(C(F)(F)F)c2)C1C (stereo not drawn)
inactive: Potency [1] | Potency [2] | Potency [3] | Potency [4] | Potency [5] | Potency [6]

CC(=O)OC1CC(C)C2(CCC3(CC(=O)OC3O)O2)C2(C)CCCC(C)(C)C12 (stereo not drawn)
inactive: Potency [1] | Potency [2] | Potency [3] | Potency [4] | Potency [5] | Potency [6]

C=C1CC[C@H]2C(=C)CC[C@H]3C(=C)C(=O)O[C@@H]3[C@@H]12
inactive: Potency [1] | Potency [2] | Potency [3] | Potency [4] | Potency [5] | Potency [6]

C/C(=C\CO[C@@H]1O[C@H](CO[C@H]2OC[C@](O)(CO)[C@H]2O)[C@@H](O)[C@H](O)[C@H]1O)C(C)(C)O
inactive: Potency [1] | Potency [2] | Potency [3] | Potency [4] | Potency [5] | Potency [6]
